Her2 expr inh: Her2 kinase expression inhibition; P04626; SKBR-3 HER2 protein level, AlphaScreen, 18-24 h; stronger effect = lower value; HER2 level % of control, % at 10 µM; 65,000 tested, 0.69% active; AID 645;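 active means HER2 level under 5% of the carrier-only control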
Target sequence (P04626 whole entry, looked up): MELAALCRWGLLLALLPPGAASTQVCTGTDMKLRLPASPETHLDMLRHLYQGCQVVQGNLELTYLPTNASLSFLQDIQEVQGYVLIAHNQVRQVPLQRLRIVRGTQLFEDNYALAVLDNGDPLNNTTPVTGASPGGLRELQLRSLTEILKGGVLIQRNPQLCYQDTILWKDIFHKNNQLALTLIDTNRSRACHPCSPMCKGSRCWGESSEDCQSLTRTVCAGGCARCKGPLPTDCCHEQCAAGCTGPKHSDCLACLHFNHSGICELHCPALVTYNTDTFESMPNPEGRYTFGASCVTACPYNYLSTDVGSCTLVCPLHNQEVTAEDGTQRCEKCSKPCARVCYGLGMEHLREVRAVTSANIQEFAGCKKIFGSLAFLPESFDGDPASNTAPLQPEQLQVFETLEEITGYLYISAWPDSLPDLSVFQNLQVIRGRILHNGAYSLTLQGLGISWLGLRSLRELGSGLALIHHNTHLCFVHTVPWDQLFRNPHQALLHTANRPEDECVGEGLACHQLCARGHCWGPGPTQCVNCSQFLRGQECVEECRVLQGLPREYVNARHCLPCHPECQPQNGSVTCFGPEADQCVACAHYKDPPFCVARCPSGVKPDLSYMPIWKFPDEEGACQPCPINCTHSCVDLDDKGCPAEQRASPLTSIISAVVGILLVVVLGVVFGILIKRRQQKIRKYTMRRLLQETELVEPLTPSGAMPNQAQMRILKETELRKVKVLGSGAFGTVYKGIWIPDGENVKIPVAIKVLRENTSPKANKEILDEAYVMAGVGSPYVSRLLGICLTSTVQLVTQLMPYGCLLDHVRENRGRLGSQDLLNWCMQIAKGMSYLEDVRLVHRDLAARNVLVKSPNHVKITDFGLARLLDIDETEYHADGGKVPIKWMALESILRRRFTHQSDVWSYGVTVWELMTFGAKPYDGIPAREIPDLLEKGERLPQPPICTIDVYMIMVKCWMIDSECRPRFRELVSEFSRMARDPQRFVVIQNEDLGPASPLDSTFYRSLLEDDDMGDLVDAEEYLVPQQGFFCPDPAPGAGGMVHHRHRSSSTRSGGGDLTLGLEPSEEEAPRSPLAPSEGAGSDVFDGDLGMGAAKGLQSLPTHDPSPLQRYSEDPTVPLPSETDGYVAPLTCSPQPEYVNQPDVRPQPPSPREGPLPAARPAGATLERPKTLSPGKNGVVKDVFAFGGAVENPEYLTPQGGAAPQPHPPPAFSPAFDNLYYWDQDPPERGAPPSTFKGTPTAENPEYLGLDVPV
SKBR3 24h inh: SK-BR-3 proliferation inhibitors; SK-BR-3 viability, CellTiter-Glo ATP luminescence, 24 h; stronger effect = lower value; viability, % at 10 µM; 41,000 tested, 0.47% active;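 active means viability at or below the median of all test compounds minus 3 SD, in both replicates if run twice, cut at about 45% in these data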
Jurkat tox 60K: cytotoxicity toward Jurkat cells. Jurkat E6.1 viability, ATP luminescence, 48 h. 56,000 tested, 1.2% active. inhibition, % at 4 µM;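 active means inhibition above the mean inhibition of all tested compounds plus 3 SD, cut at about 28% in these data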
A number is an active result. A selection: hits, their analogues and other compounds. The true share with any hit is near 2%.

What do the screens show for `O=C(Cn1ccc2ccccc2c1=O)N1CCN(Cc2ccc3c(c2)OCO3)CC1`?
Her2 expr inh: inactive; SKBR3 24h inh: inactive; Jurkat tox 60K: inactive

What do the screens show for `Clc1ccc2c(c1)C(N1CCNCC1)=Nc1ccccc1O2`?
Her2 expr inh: inactive; SKBR3 24h inh: inactive

Results for O=C(CSc1nnc(CNC(=O)c2cccs2)o1)Nc1cccc(C(F)(F)F)c1 ?
Her2 expr inh: inactive

Results for COc1ccc(Nc2nc3c(c(=O)n(C)c(=O)n3C)n2CCO)cc1 ?
Her2 expr inh: inactive; SKBR3 24h inh: inactive; Jurkat tox 60K: inactive

Results for CCOC(=O)c1[nH]c(C)c(C(=O)Nc2ccccc2C)c1C ?
Her2 expr inh: inactive; Jurkat tox 60K: 78.6

Results for CC1CC(C)CN(S(=O)(=O)c2ccc(C(=O)NCCCn3ccnc3)cc2)C1 (configuration not stated) ?
Her2 expr inh: inactive; Jurkat tox 60K: 101

What do the screens show for `O=C(NCc1ccco1)c1ccc2c(=O)n(CCC3=CCCCC3)c(=O)[nH]c2c1`?
Her2 expr inh: inactive; Jurkat tox 60K: inactive

Results for O=C(CN1C(=O)c2ccccc2S1(=O)=O)N1CCN(Cc2ccc3c(c2)OCO3)CC1 ?
Her2 expr inh: inactive; SKBR3 24h inh: 40; Jurkat tox 60K: inactive

Results for Cc1cc2c(c(Sc3ccccc3)n1)C(=O)OC2 ?
Her2 expr inh: inactive; SKBR3 24h inh: inactive; Jurkat tox 60K: inactive

Results for Cc1nnc(SCc2nnc(-c3ccc(Cl)cc3)o2)n1-c1ccccc1 ?
Her2 expr inh: inactive; Jurkat tox 60K: inactive

How did O=C(c1ccco1)N(Cc1ccco1)c1ccc(O)cc1 do in these assays?
Her2 expr inh: -15.8; SKBR3 24h inh: inactive; Jurkat tox 60K: inactive

How did Cc1ccc(NC(=O)NC(=O)N(c2ccccc2)S(C)(=O)=O)cc1 do in these assays?
Her2 expr inh: inactive; SKBR3 24h inh: inactive; Jurkat tox 60K: inactive

Results for O=S(=O)(NCCSc1ccccc1)c1cccs1 ?
Her2 expr inh: inactive; Jurkat tox 60K: inactive

Results for COc1ccc(N(Cc2cc(=O)[nH]c3ccccc23)C(=O)c2ccco2)cc1 ?
Her2 expr inh: inactive; SKBR3 24h inh: 44; Jurkat tox 60K: inactive

Results for CN(CC(=O)Nc1ccc(Cl)cc1)CC(=O)Nc1cc(Cl)ccc1C#N ?
Her2 expr inh: inactive; Jurkat tox 60K: inactive

What do the screens show for `Cc1ccc(N(Cc2ccco2)C(=O)c2cccc(S(=O)(=O)N(C)C)c2)cc1`?
Her2 expr inh: inactive; Jurkat tox 60K: inactive

How did Cc1ccc(N2CCN(c3cc(C)nc4nc(C)nn34)CC2)c(C)c1 do in these assays?
Her2 expr inh: inactive; Jurkat tox 60K: inactive

Results for CCOc1ccccc1NC(=O)Cn1nnc(C(=O)NCc2ccco2)c1N ?
Her2 expr inh: inactive; Jurkat tox 60K: 97.5

What do the screens show for `C(=C\c1ccccc1)/CSc1nnc(-c2ccccn2)n1Cc1ccco1`?
Her2 expr inh: inactive; Jurkat tox 60K: 86.1

What do the screens show for `Cc1ccc(Cl)cc1N1CCN(C(=O)CCS(=O)(=O)c2cccc3nonc23)CC1`?
Her2 expr inh: inactive; SKBR3 24h inh: inactive

What do the screens show for `CCCN1C(=O)c2ccccc2NC1c1ccc(OC)cc1O` (configuration not stated)?
Her2 expr inh: inactive; SKBR3 24h inh: inactive; Jurkat tox 60K: 36

How did CCOc1ccccc1NC(=O)Cn1nnc(C(=O)Nc2ccc(C)cc2)c1N do in these assays?
Her2 expr inh: inactive; Jurkat tox 60K: inactive

How did O=C(NCC1CCCCC1)C1CCN(C(=O)NC2CCCCC2)CC1 do in these assays?
Her2 expr inh: inactive; SKBR3 24h inh: 35; Jurkat tox 60K: inactive

What do the screens show for `Nc1cc(-c2nn[nH]n2)ccc1F`?
Her2 expr inh: inactive; SKBR3 24h inh: inactive; Jurkat tox 60K: inactive

How did COc1ccccc1-c1cc(C(F)(F)F)nc(S(=O)(=O)CCCC(=O)NC(C)C)n1 do in these assays?
Her2 expr inh: -12.9; SKBR3 24h inh: inactive; Jurkat tox 60K: inactive

Results for CCN1C(=O)C(C(=O)Nc2ccc(OC)cc2)C2CC1(C)Oc1ccccc12 (configuration not stated) ?
Her2 expr inh: inactive; SKBR3 24h inh: inactive; Jurkat tox 60K: inactive

What do the screens show for `COc1ccc(C2=Nn3c(nnc3-c3ccccc3)SC2)cc1OC`?
Her2 expr inh: inactive; SKBR3 24h inh: inactive

Results for Cc1nnc(SCc2nnc(-c3ccccc3Br)o2)n1-c1ccccc1 ?
Her2 expr inh: -12.3; Jurkat tox 60K: inactive

Results for Cc1noc(C)c1COC(=O)c1cccc(S(=O)(=O)N2CCCCCC2)c1 ?
Her2 expr inh: inactive; Jurkat tox 60K: 40

What do the screens show for `O=C(NCc1cccnc1)C1c2ccccc2C(=O)N1Cc1ccco1` (configuration not stated)?
Her2 expr inh: inactive; Jurkat tox 60K: inactive

What do the screens show for `O=S(=O)(NCc1ccco1)c1cccc2cccnc12`?
Her2 expr inh: -16; SKBR3 24h inh: inactive; Jurkat tox 60K: inactive

What do the screens show for `CSC1=C(C#N)C(c2ccc(Cl)cc2)C2=C(CC(C)(C)CC2=O)N1` (configuration not stated)?
Her2 expr inh: inactive; Jurkat tox 60K: 36

How did Cn1c(=O)n(C)c2cc(NS(=O)(=O)c3ccc4c(c3)CCCC4)ccc21 do in these assays?
Her2 expr inh: inactive; SKBR3 24h inh: inactive; Jurkat tox 60K: 39.3

What do the screens show for `CCc1nnc(NC(=O)CSc2nnc(CNc3ccc(Cl)cc3)o2)s1`?
Her2 expr inh: inactive; SKBR3 24h inh: inactive; Jurkat tox 60K: inactive

How did CCSc1nnc(NC(=O)c2cnccn2)s1 do in these assays?
Her2 expr inh: inactive; Jurkat tox 60K: inactive

Results for COc1cc(NS(=O)(=O)c2ccc(Br)s2)cc(OC)c1 ?
Her2 expr inh: inactive; SKBR3 24h inh: inactive; Jurkat tox 60K: inactive

What do the screens show for `O=C(Cc1ccc(F)cc1)Nc1c2c(nn1-c1cccc(Cl)c1)CS(=O)C2` (configuration not stated)?
Her2 expr inh: inactive; SKBR3 24h inh: 36; Jurkat tox 60K: inactive

Results for CCCOc1ccc2[nH]cc(C(=O)O)c(=O)c2c1 ?
Her2 expr inh: inactive; SKBR3 24h inh: inactive; Jurkat tox 60K: inactive

How did COCCCN=C(c1ccco1)n1c(=S)nc(-c2ccco2)n(CCCOC)c1=S do in these assays?
Her2 expr inh: inactive; SKBR3 24h inh: inactive

What do the screens show for `COc1ccc(-c2nnnn2CCc2ccccc2)cc1`?
Her2 expr inh: inactive; SKBR3 24h inh: inactive; Jurkat tox 60K: inactive

How did O=C(c1ccc(Cl)cc1)N1CCN(c2nc(N3CCCCC3)nc(N3CCCCC3)n2)CC1 do in these assays?
Her2 expr inh: inactive; SKBR3 24h inh: inactive

Results for O=C1c2oc3ccccc3c(=O)c2C(c2ccc(Br)cc2)N1c1ncccn1 (configuration not stated) ?
Her2 expr inh: inactive; SKBR3 24h inh: inactive; Jurkat tox 60K: inactive

How did O=C(c1ccco1)N(Cc1cc2ccccc2[nH]c1=O)C1CCCCC1 do in these assays?
Her2 expr inh: inactive; SKBR3 24h inh: inactive; Jurkat tox 60K: inactive

Results for O=C(CSc1nnc(-c2ccc(O)cc2)n1Cc1ccco1)N1CCc2ccccc2C1 ?
Her2 expr inh: inactive; SKBR3 24h inh: inactive; Jurkat tox 60K: inactive

Results for Cn1c(=O)n(CCc2ccccc2)c(=O)c2c1nc1n2CCCN1c1ccc(F)cc1 ?
Her2 expr inh: inactive; SKBR3 24h inh: inactive; Jurkat tox 60K: inactive

Screening results deposited in PubChem BioAssay by several laboratories.
